From PubChem BioAssay (NCATS)
Unmarked numbers belong to inactive results. Inconclusive results are not listed. Entries that show only a call come without a potency. Active and inactive are the calls of the source. The call rests on the fitted dose curve; in most records, active means well fitted curve in the direction sought with a large enough effect; inconclusive means small, poorly fitted or top-dose-only effect, or another doubt; inactive means no such curve, though single readings can be large; an effect the other way counts as inactive or inconclusive.

Assays:
[1] = target: Phospholipid hydroperoxide glutathione peroxidase GPX4 (Homo sapiens) (UniProt P36969); assay: Primary qHTS Assay for Inhibitors of Recombinant Selenoprotein Glutathione Peroxidase 4 (GPX4) (AID 1845192); settings: recombinant GPX4, GR-coupled NADPH fluorescence, 15 min; series mostly up to 50 µM; further: nearly all actives have a fitted effect of over 65% in size; further: potency means the concentration at half of the fitted maximal effect
Chain of Phospholipid hydroperoxide glutathione peroxidase GPX4 (Homo sapiens) (P36969 whole entry, looked up): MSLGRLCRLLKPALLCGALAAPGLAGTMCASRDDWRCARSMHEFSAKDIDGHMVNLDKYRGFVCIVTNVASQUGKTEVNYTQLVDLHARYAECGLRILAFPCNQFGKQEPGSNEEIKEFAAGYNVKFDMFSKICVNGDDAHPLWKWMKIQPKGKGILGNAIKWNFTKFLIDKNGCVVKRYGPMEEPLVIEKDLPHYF
Method in brief: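 GR-coupled readout: 100 nM GR, 1 mM GSH, 0.5 mM NADPH; NADPH fluorescence (ex 340/em 450 nm) read at t=0 and after 15 min RT. GPX4 200 nM, preincubated 30 min with compound; substrate 0.5 mM CHP.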

[2] = target: Luciferin 4-monooxygenase (Photinus pyralis) (UniProt P08659); assay: Primary firefly luciferase (FLuc) qHTS assay for identification of artifact compounds. (AID 1845220); settings: purified firefly luciferase, luminescence, 5 min; series mostly up to 54.1 µM; further: nearly all actives have a fitted effect of over 60% in size; further: potency means the concentration at half of the fitted maximal effect
Method in brief: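 Reaction readout was CCD-imaged luminescence, taken 5 min after adding 10 nM purified firefly enzyme to compound-treated wells holding 10 uM luciferin and ATP in pH 7.6 buffer.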

[3] = Primary fluorescence-based thiol-reactive (MSTI) qHTS assay for identification of artifact compounds. (AID 1845221); settings: MSTI thiol-reactivity probe, 1 h; series mostly up to 53.8 µM; further: nearly all actives have a fitted effect of over 65% in size; further: potency means the concentration at half of the fitted maximal effect
Method in brief: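 MSTI probe at 4 uM final in 2% DMSO/PBS pH 7.4; compounds, 1 h at room temperature in dark. Fluorescence Ex/Em 525/598 nm, normalised to Acetyl-MSTI and MSTI, fitted to 4-parameter Hill.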

[4] = test system: Nanoluciferase (engineered Oplophorus gracilirostris luciferase); assay: Primary Nanoluciferase (NLuc) qHTS assay for identification of artifact compounds. (AID 1845222); settings: NLuc-conditioned medium, Nano-Glo luminescence, 5 min; series mostly up to 54.1 µM;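 further: NLuc secreted into diluted conditioned medium of S16 cells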
Method in brief: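 Concentration-response data were obtained by luminescence after 5 min with Nano-Glo substrate at 1:100. The enzyme was diluted S16 NLuc-expressing cell medium, preincubated with compound for 15 min at RT. Curves were fitted with a 4-parameter Hill model.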

[5] = Primary redox qHTS assay for identification of artifact compounds. (AID 1845223); settings: Amplex Red/HRP redox cycling with DTT, fluorescence; series mostly up to 53.8 µM; further: potency means the concentration at half of the fitted maximal effect
Method in brief: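 Amplex Red (25 uM) and HRP (250 mU/mL) in HBSS, with compounds for 15 min, then 250 uM DTT for 30 min, room temperature, dark. Fluorescence 525/598 nm read; normalized to DMSO and 10 uM DA3003; Hill fit.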

| Structure (SMILES) | Potency [1] | Potency [2] | Potency [3] | Potency [4] | Potency [5] |
| --- | --- | --- | --- | --- | --- |
| O=C(Nc1ccccc1Br)NC1CCN(c2ccc(C(F)(F)F)cn2)C1 (configuration not stated) | inactive | inactive | inactive | inactive | inactive |
| O=c1cc(NCCCN[C@@H]2CCOc3c(Br)cc(Br)cc32)[nH]c2ccsc12 | inactive | inactive | inactive | inactive | inactive |
| Cc1c(NC(=O)OCC2COCCN2)cn2ncnc(Nc3ccc4c(cnn4Cc4cccc(F)c4)c3)c12 (configuration not stated) | inactive | inactive | inactive | inactive | inactive |
| CC(C)(F)CC(NC(c1ccc(-c2ccc(S(C)(=O)=O)cc2)cc1)C(F)(F)F)C(=O)NC1(C#N)CC1 (configuration not stated) | inactive | inactive | inactive | inactive | inactive |
| O=C(O)CSc1cc(NS(=O)(=O)c2ccc(Br)cc2)c2ccccc2c1O | inactive | inactive | 0.474 µM (active) |  | 5.32 µM (active) |
| CN(C)C(CCOc1cccc2ccccc12)c1ccccc1 (configuration not stated) | inactive | inactive | inactive | inactive |  |
| CN(CC1COCCO1)S(=O)(=O)Nc1ccc2ccc3ncc(-c4cnn(C)c4)cc3c(=O)c2c1 (configuration not stated) | inactive | inactive | inactive | inactive | inactive |
| CN1CCC(NC(=O)c2cc(-c3c(O)cc(O)cc3Oc3ccc([N+](=O)[O-])cc3)on2)CC1 | inactive | inactive |  | inactive |  |
| Cc1cc(OCCCS(C)(=O)=O)cc(C)c1-c1cccc(COc2ccc(C3=CC(=O)NS3=O)cc2)c1 (configuration not stated) | inactive | inactive | inactive | inactive | inactive |
| CC(C)C[C@@H]1NC(=O)[C@@H]2C[C@@]34C[C@@H]5[C@@]6(C)CCCC(C)(C)C6CC[C@@]5(C)N(c5ccccc53)[C@H]4N2C1=O (some centres not stated) | inactive | inactive | inactive | inactive | inactive |
| O=C(c1ccc(F)cc1)N1CCCC(c2nc(-c3ccc(F)cc3)no2)C1 (configuration not stated) | inactive | inactive | inactive |  | inactive |
| O=C(Nc1ccc(-c2ccnc(Nc3ccc(N4CCOCC4)cc3)n2)cc1)C1CCCN1 (configuration not stated) | inactive | inactive | 11.9 µM (active) | inactive | inactive |
| CCC/C=C/c1cc2c(C=O)c(O)c(CC=C(C)C)cc2o1 |  | inactive | 23.8 µM (active) | inactive | inactive |
| CC(=O)Nc1cccc(-c2csc(Nc3cc(C)ccn3)n2)c1 | inactive | 3.01 µM (active) |  |  | inactive |
| COc1cc(N(C)CCN(C)C)c(N)cc1Nc1nccc(-c2cn(C)c3ccccc23)n1 |  | inactive |  | inactive | inactive |
| O=C(NCc1cccs1)c1cc2nc(-c3ccco3)cc(C(F)(F)Cl)n2n1 | inactive | inactive |  | inactive | inactive |
| CC(OC1OCCN(Cc2n[nH]c(=O)[nH]2)C1c1ccc(F)cc1)c1cc(C(F)(F)F)cc(C(F)(F)F)c1 (configuration not stated) | inactive | inactive |  | inactive | inactive |
| COc1cc2ncc(-c3ccccc3)nc2cc1OC | 20.2 µM (active) |  | inactive | inactive | inactive |
| N#Cc1ccc(Nc2nc(-c3ccc(O)cc3O)cs2)cc1C(F)(F)F | inactive | inactive |  | inactive |  |
| Cc1nc2ccc(CN(C)c3ccc(C(=O)NC(CCC(=O)O)C(=O)O)s3)cc2c(=O)[nH]1 (configuration not stated) | inactive | inactive |  | inactive | inactive |
| COc1cc(C(=O)O)ccc1NC(=O)C1NC(CC(C)(C)C)C(C#N)(c2ccc(Cl)cc2F)C1c1cccc(Cl)c1F (configuration not stated) | inactive |  | inactive | inactive | inactive |
| CCn1c(N)c(C(=O)NC)c(=O)c2ccc(C#CC(C)(O)COC)nc21 (configuration not stated) |  | inactive | inactive | inactive |  |
| Nc1nc2c(s1)CCN(Cc1ccc(Cl)cc1)CC2 | inactive | inactive |  | inactive | inactive |
| COc1ccnc(CS(=O)c2nc3cc(OC(F)F)ccc3[nH]2)c1OC (configuration not stated) |  | inactive | 21.2 µM (active) | inactive |  |
| C=CC(C)(C)C12CC3C(=O)N4C(CC5(C(C)(C)C=C)c6ccccc6NC45)C(=O)N3C1Nc1ccccc12 (configuration not stated) | inactive | inactive |  | inactive | inactive |
| Nc1nc(Nc2ccc3c(c2)CCC(N2CCCC2)CC3)nn1-c1cc2c(nn1)-c1ccccc1CCC2 (configuration not stated) | inactive | inactive |  | inactive | inactive |

| Structure (SMILES) | Potency [1] | Potency [2] | Potency [3] | Potency [4] | Potency [5] |
| --- | --- | --- | --- | --- | --- |
| Cc1nc2cc(C(=O)NCc3ccccn3)nn2c(C)c1Cc1cccc(Cl)c1 |  | inactive | inactive | inactive | inactive |
| Cc1cc(-c2nc3cc(F)ccc3s2)ccc1NC(=O)[C@@H](N)CCCCN |  | 1.9 µM (active) |  | inactive |  |
| CCCCCc1ccc(/C=C/C(=O)Nc2cc(Cl)ccc2C(=O)O)cc1 |  | inactive |  | inactive | inactive |
| CC(=O)Nc1nc(C)c(-c2nc(N3CCCC(O)C3)no2)s1 (configuration not stated) |  | inactive | inactive | inactive | inactive |
| COc1cc(C2OC(c3ccc(OC)c(OC)c3)C(C)C2C)ccc1O (configuration not stated) |  |  |  | inactive | inactive |
| NC(=O)c1cccc2[nH]c(-c3ccc(C4CCCN4)cc3F)nc12 (configuration not stated) |  |  | inactive | inactive | inactive |
| Cn1cc(-c2cnn3c(N)c(Br)c(C4CCCNC4)nc23)cn1 (configuration not stated) | inactive | inactive |  | inactive | inactive |
| Cc1cc(N2CCOCC2)ccc1Nc1nc(NC2CCCCC2)c2[nH]cnc2n1 |  | inactive | 1.68 µM (active) | inactive | inactive |
| CN(C)C(=O)Nc1cccc(-c2ccc(N(C)C)cc2)c1 | inactive |  |  | inactive |  |
| CCC(C(C)O)n1ncn(-c2ccc(N3CCN(c4ccc(OCC5COC(Cn6cncn6)(c6ccc(F)cc6F)C5)cc4)CC3)cc2)c1=O (configuration not stated) | inactive | inactive |  | inactive | inactive |
| NS(=O)(=O)c1ccc(N2N=C(c3ccccc3)CC2c2ccccc2)cc1 (configuration not stated) | 16.1 µM (active) |  | inactive | inactive | inactive |
| Cc1[nH]c(/C=C2\C(=O)Nc3cc(-c4ccccc4)ccc32)c(C)c1CCC(=O)O |  | 6.01 µM (active) | 0.67 µM (active) |  | inactive |
| CO[C@H]1O[C@@H]2O[C@@]3(C)CCC4[C@H](C)CCC([C@H]1C)[C@]42OO3 (some centres not stated) |  | inactive | inactive | inactive | inactive |
| c1cc(NC2CCNCC2)nc(-c2cnc3ccccn23)c1 | 16.1 µM (active) | inactive |  | inactive | inactive |
| O=C(Nc1ccccc1C(=O)NC1CCCCNC1=O)c1cc2ccccc2s1 (configuration not stated) |  |  | inactive | inactive | inactive |
| C=CC(=O)N1CCCC(n2nc(-c3ccc(Oc4ccccc4)cc3)c3c(N)ncnc32)C1 (configuration not stated) | inactive | inactive |  | inactive | inactive |
| CCOC(=O)N1c2ccc(C(F)(F)F)cc2C(N(Cc2cc(C(F)(F)F)cc(C(F)(F)F)c2)C(=O)OC)CC1CC (configuration not stated) | inactive | inactive |  | inactive |  |
| CN(C)S(=O)(=O)c1ccc(NC(=S)N2CCC(C(O)(c3ccccc3)c3ccccc3)CC2)cc1 |  | inactive | inactive | inactive | inactive |
| COC(=O)c1ccc2c(c1)[nH]c1ncnc(NCCCN3CCCCC3)c12 |  | inactive | inactive | inactive | inactive |
| Cc1cc2occ(CN(C)CCN(C)Cc3cn(-c4cccc(C(F)(F)F)c4)c4ccccc34)c(=O)c2cc1C | inactive | inactive |  | inactive | inactive |
| C[C@@H](c1ccc2nccn2c1)n1nnc2ncc(-c3cnn(C)c3)nc21 |  | inactive |  | inactive | inactive |
| CC(=O)O[C@@]12CO[C@@H]1C[C@H](O)[C@@]1(C)C(=O)[C@H](O)C3=C(C)[C@@H](OC(=O)[C@H](O)[C@@H](NC(=O)OC(C)(C)C)c4ccccc4)C[C@@](O)([C@@H](OC(=O)c4ccccc4)C12)C3(C)C (some centres not stated) |  | inactive | inactive | inactive | inactive |
| COc1cc2nc(N3CCN(C(=O)COc4c(OC)cccc4C(C)C)CC3)nc(N)c2cc1OC |  | inactive |  | inactive | inactive |
| COc1cc2c(NC3CCN(C(C)C)CC3)nc(N3CCC(F)(F)CC3)nc2cc1OCCCN1CCCC1 | 25.5 µM (active) | inactive |  | inactive |  |
| O=C1C[C@]23C=CCN4CCC5c6cc7c(cc6N1[C@@]5(CC2)C43)OCO7 (some centres not stated) | inactive | inactive |  | inactive | inactive |
